Growth inhibition, inhibition and outcome data for 19 molecules are collected here from PubChem BioAssay.

A number with no mark means an inactive call. For some assays here: Entries with a potency or affinity are not part of this list. The source made the active and inactive calls. Unless noted, the rule behind the calls is not given here.

The nature of assay [1]: antimalarial activity against Dd2 strain (AID 2302;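 active = growth inhibition above 50% at the single 2 µM test dose, taken to imply half-maximal potency below 2 µM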;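 note: 0% = DMSO untreated growth and 100% = chloroquine plus artemisinin killed control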). As to conditions: P. falciparum Dd2 in RBCs, LDH growth readout, 72 h; at 2 µM; hits give high values.
A short description of assay [2]: HepG2 cytotoxicity, primary screen, cytotoxicity control for P. falciparum antimalarial project, cell-based, ATP luminescence (AID 2303;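 active = inhibition above 50%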;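 note: 0% = DMSO wells and 100% = digitonin-killed cells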). As to conditions: HepG2 viability, 24-48 h, at 10 µM, hits give high values.
Assay [3] concerns the target L-lactate dehydrogenase (Plasmodium falciparum (isolate CDC / Honduras)) (UniProt Q27743). Briefly: PfLDH activity inhibition – cell lysate, 3D7 strain, counter-screen for P. falciparum growth inhibition project (AID 2304).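 Note: 0% = vehicle and 100% = reference inhibitor.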 The settings on record: P. falciparum 3D7 crude extract, LDH APAD/NBT absorbance; at 2 µM; hits give high values. (In general: A counterscreen serves to expose hits that act by an unwanted route or on another target.)

Assay [4] can be described thus: inhibition of 3D7 malaria parasite growth – strain 3D7 (AID 2306).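 Note: 0% = DMSO wells and 100% = chloroquine plus artemisinin control wells.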 The settings on record: P. falciparum 3D7 erythrocytic growth, LDH absorbance, 72 h; at 2 µM; hits give high values.
Assay [5] deals with Calcium-dependent protein kinase 1 (Plasmodium falciparum (isolate 3D7)) (UniProt P62344). Briefly: PfCDPK1 kinase inhibitors, biochemical, TCAMS library (AID 1159585; cut-off not given, nearly all actives have IC50 up to about 0.98 µM;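 note: inhibitors leave more ATP so luminescence rises with inhibition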). As to conditions: recombinant PfCDPK1, Kinase-Glo ATP depletion luminescence.
Chain of Calcium-dependent protein kinase 1 (Plasmodium falciparum (isolate 3D7)) (P62344 whole entry, looked up): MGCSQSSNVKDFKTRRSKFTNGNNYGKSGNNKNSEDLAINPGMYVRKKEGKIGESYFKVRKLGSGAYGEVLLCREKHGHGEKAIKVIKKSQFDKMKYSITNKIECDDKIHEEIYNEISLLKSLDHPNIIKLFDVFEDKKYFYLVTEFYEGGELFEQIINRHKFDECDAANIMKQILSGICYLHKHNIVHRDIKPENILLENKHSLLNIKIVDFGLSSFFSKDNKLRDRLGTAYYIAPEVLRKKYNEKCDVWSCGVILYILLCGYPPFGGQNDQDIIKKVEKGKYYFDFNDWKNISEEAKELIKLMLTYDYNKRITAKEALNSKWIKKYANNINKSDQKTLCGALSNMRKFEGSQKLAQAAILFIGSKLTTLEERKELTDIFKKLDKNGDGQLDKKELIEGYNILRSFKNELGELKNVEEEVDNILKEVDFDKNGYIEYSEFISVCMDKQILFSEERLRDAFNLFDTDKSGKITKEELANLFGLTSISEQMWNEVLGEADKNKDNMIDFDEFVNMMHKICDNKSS
Assay [6] deals with Plasmodium falciparum protein kinase 6 (PK6, PF3D7_1337100) (UniProt Q8IDW1). Put plainly: PfPK6 kinase inhibitors, biochemical, TCAMS library (AID 1159586). The settings on record: recombinant PfPK6, Kinase-Glo ATP depletion luminescence.
Chain of Plasmodium falciparum protein kinase 6 (PK6, PF3D7_1337100) (Q8IDW1 1-305): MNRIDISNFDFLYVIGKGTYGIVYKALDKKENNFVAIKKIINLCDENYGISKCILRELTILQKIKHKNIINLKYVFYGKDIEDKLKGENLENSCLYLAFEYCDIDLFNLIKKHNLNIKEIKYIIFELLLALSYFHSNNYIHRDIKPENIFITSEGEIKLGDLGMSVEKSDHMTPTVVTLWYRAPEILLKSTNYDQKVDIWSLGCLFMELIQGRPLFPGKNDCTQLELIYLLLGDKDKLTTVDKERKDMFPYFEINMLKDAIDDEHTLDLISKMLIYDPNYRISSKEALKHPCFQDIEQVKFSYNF
In assay [7] the target is Protein kinase 7 (PK7), Plasmodium falciparum 3D7 (PF3D7_0213400) (UniProt Q7YTF7). Put plainly: inhibition of Plasmodium PK7 catalytic activity – biochemical, TCAMS antimalarial set, Kinase-Glo luminescence (AID 1159587). As to conditions: recombinant PfPK7, Kinase-Glo ATP depletion luminescence. Background: Kinase-Glo reads ATP consumption through a luciferase reaction.
Chain of Protein kinase 7 (PK7), Plasmodium falciparum 3D7 (PF3D7_0213400) (Q7YTF7 1-343): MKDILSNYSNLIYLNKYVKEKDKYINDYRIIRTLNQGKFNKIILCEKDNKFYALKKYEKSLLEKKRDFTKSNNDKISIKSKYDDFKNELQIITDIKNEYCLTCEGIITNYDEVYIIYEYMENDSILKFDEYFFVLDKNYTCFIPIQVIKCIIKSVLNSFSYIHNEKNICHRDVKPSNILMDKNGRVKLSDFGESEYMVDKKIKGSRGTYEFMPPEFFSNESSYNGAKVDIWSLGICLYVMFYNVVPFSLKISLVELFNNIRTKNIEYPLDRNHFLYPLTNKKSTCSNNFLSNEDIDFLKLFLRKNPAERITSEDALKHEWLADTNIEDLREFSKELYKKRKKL

Assay [8] concerns the target Calcium-dependent protein kinase 4 (Plasmodium falciparum (isolate 3D7)) (UniProt Q8IBS5). Briefly: PfCDPK4 kinase inhibitors, biochemical, TCAMS library (AID 1159588; cut-off not given, nearly all actives have IC50 up to about 0.91 µM). The settings on record: recombinant PfCDPK4, Kinase-Glo ATP depletion luminescence.

Chain of Calcium-dependent protein kinase 4 (Plasmodium falciparum (isolate 3D7)) (Q8IBS5 whole entry, looked up): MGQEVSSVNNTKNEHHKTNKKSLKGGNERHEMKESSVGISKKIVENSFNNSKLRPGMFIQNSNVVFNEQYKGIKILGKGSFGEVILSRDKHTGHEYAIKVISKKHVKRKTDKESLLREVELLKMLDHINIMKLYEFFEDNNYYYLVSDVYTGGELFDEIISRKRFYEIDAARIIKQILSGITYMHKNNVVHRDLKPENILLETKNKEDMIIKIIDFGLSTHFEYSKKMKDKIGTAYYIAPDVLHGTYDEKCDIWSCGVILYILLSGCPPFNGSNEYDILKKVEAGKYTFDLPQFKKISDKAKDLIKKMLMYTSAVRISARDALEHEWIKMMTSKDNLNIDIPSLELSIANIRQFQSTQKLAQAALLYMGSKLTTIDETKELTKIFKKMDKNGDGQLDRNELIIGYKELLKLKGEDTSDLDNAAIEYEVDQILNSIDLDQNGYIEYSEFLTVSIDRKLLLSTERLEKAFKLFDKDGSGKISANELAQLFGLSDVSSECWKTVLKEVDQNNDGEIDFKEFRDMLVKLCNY
Chain of L-lactate dehydrogenase (Plasmodium falciparum (isolate CDC / Honduras)) (Q27743 whole entry, looked up): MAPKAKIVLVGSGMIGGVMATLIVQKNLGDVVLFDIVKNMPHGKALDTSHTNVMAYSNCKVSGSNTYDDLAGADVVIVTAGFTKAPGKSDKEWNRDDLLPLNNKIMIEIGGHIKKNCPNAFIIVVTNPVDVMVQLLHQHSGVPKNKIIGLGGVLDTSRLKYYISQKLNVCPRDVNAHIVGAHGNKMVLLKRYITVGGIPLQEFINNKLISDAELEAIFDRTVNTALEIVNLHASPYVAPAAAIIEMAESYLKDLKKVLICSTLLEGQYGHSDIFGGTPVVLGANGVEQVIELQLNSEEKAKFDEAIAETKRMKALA

Regarding `Cc1c(CNCCCNc2nc3cscc3[nH]2)sc(C(F)F)c1Br`, the values for the growth inhibition in assay [1] and in assay [4] were 11% and 99% (active), respectively. Moreover, the inhibition in assay [2] and in assay [3] was 1% in each case. Further, the outcome in assay [5], in assay [6], in assay [7] and in assay [8] was inactive.
Consider `COc1ccc(-c2ccc(NC(=O)c3ccc(Cl)cc3)cc2)cc1CN1CCCN(C)CC1`, for which the results for the growth inhibition in assay [1] and in assay [4] were 61% (active) and 93% (active), respectively. Further, the inhibition (usually the drop in the measured response relative to a control, in per cent) in assay [2] was 27%; in assay [3], 2%. Also, the outcome in assay [5], in assay [6], in assay [7] and in assay [8] was inactive.
Take `CCOc1ccc(-c2nonc2NC(=O)c2cccs2)cc1OCC`: the growth inhibition in assay [1] is 100% (active); in assay [4], 101% (active). In addition, the values for the inhibition in assay [2] and in assay [3] were 6% and 4%, respectively. For the same molecule, the result in assay [5], in assay [6], in assay [7] and in assay [8] was inactive.
On to `CCCCCc1cc(OC(C)=O)c2c(c1)OC(C)(C)C=C2C1=CCN(Cc2ccccc2)CC1`, for which the growth inhibition in assay [1] was 88% (active); in assay [4] it was 97% (active). Also, the inhibition is 14% in assay [2] and -3% in assay [3]. The result in assay [5], in assay [6], in assay [7] and in assay [8] was inactive.
In the case of `O=C(/C=C/c1ccc(Cl)c(Cl)c1)NCCCCCN1CCC(NC(=O)NC2CCCC2)CC1`, the results for the growth inhibition in assay [1] and in assay [4] were 31% and 99% (active), respectively. The inhibition in assay [2] was 21%; in assay [3] it was -1%. Moreover, the outcome in assay [5], in assay [6], in assay [7] and in assay [8] was inactive.
As to `Cc1ccccc1Nc1cc(Nc2ccccc2C)c2ccccc2n1`, the values for the growth inhibition in assay [1] and in assay [4] were 93% (active) and 96% (active), respectively. Also, the inhibition in assay [2] was 28%; in assay [3], -1%. In addition, the outcome in assay [5], in assay [6], in assay [7] and in assay [8] was inactive.
Consider `CNCCNCc1ccc(-c2ccc(-c3nc4c(C)cccc4[nH]3)cc2)cc1`, for which the growth inhibition in assay [1] was 79% (active); in assay [4], 96% (active). Besides, the inhibition in assay [2] was 19%; in assay [3], -5%. Also, the result in assay [5], in assay [6], in assay [7] and in assay [8] was inactive.
Consider `c1ccc(CN2CCC(NCc3ccc(-c4ccc(CNCc5cccnc5)cn4)cc3)CC2)cc1`, for which the growth inhibition in assay [1] is 13%; in assay [4], 97% (active). Also, the inhibition is -1% in assay [2] and -5% in assay [3]. Also, the result in assay [5], in assay [6], in assay [7] and in assay [8] was inactive.
For `OC(c1n[nH]c(=S)n1-c1ccccc1)C(O)c1n[nH]c(=S)n1-c1ccccc1` (configuration not stated), the results for the growth inhibition in assay [1] and in assay [4] were 89% (active) and 92% (active), respectively. Further, the values for the inhibition in assay [2] and in assay [3] were 18% and 4%, respectively. Further, the result in assay [5], in assay [6], in assay [7] and in assay [8] was inactive.
Consider `N#Cc1cccc(Nc2cc(C(F)(F)F)nc(Nc3ccccc3)n2)c1`, for which the growth inhibition in assay [1] was 17%; in assay [4] it was 92% (active). For the same molecule, the inhibition in assay [2] was 7%; in assay [3], 5%. Also, the result in assay [5], in assay [6], in assay [7] and in assay [8] was inactive.
With `CNc1ccc(CNCc2ccc(-c3ccc(-c4nc5ccc(C(F)(F)F)cc5[nH]4)s3)cc2)cc1`, the figures for the growth inhibition in assay [1] and in assay [4] were 97% (active) and 102% (active), respectively. Further, the inhibition in assay [2] is 44%; in assay [3], -2%. Besides, the outcome in assay [5], in assay [6], in assay [7] and in assay [8] was inactive.
Consider `Cc1ccccc1CCNC(=O)c1ccc(N2CCN(c3ccncc3)CC2)nc1`, for which the growth inhibition is 20% in assay [1] and 95% (active) in assay [4]. Moreover, the values for the inhibition in assay [2] and in assay [3] were 10% and -3%, respectively. Also, the outcome in assay [5], in assay [6], in assay [7] and in assay [8] was inactive.
For the molecule `CN1CCN(c2ccnc3ccc(NC(=O)Nc4ccc(-c5ccncc5)c5ccccc45)cc23)CC1`, the growth inhibition was 84% (active) in assay [1] and 101% (active) in assay [4]. The results for the inhibition in assay [2] and in assay [3] were 76% (active) and -4%, respectively. Besides, the result in assay [5], in assay [6], in assay [7] and in assay [8] was inactive.
As for `CN1CCC(C(=O)Nc2ccc(-c3ccc(-c4nc5ccc(C(F)(F)F)cc5[nH]4)s3)cc2)CC1`, the growth inhibition is 95% (active) in assay [1] and 101% (active) in assay [4]. In addition, the inhibition in assay [2] is 53% (active); in assay [3], 4%. In addition, the result in assay [5], in assay [6], in assay [7] and in assay [8] was inactive.
`O=C(Nc1cccc(-c2cccc(-c3nc4ccc(C(F)(F)F)cc4[nH]3)c2)c1)c1cnc[nH]1`: the growth inhibition in assay [1] was 100% (active); in assay [4], 101% (active). Also, the values for the inhibition in assay [2] and in assay [3] were 14% and 2%, respectively. Further, the result in assay [5], in assay [6], in assay [7] and in assay [8] was inactive.
With `CN(CCN(C)C(=O)NCc1ccccc1)C(=O)NCc1ccccc1`, the growth inhibition in assay [1] is 0%; in assay [4], 101% (active). Besides, the results for the inhibition in assay [2] and in assay [3] were 2% and 1%, respectively. For the same molecule, the result in assay [5], in assay [6], in assay [7] and in assay [8] was inactive.
With `CN1CCC(NCCS(=O)(=O)c2cccc(Nc3ccc(-c4cccc(F)c4)cn3)c2)CC1`, the growth inhibition in assay [1] was -3%; in assay [4], 99% (active). Besides, the results for the inhibition in assay [2] and in assay [3] were 27% and 5%, respectively. Further, the result in assay [5], in assay [6], in assay [7] and in assay [8] was inactive.
As for `COc1ccc(-c2ccc(NC(=O)c3cccs3)cc2)cc1CN1CCCN(C)CC1`, the growth inhibition is 30% in assay [1] and 100% (active) in assay [4]. The inhibition in assay [2] is 31%; in assay [3], 4%. Also, the outcome in assay [5], in assay [6], in assay [7] and in assay [8] was inactive.
As to `CCCc1cc(=O)[nH]c(-n2nc(C)cc2NC(=O)C(CC)c2ccccc2)n1` (configuration not stated), the growth inhibition in assay [1] was 63% (active); in assay [4] it was 94% (active). The inhibition in assay [2] is 41%; in assay [3] it was -2%. The outcome in assay [5], in assay [6], in assay [7] and in assay [8] was inactive.
